Experimental data as given in PubChem BioAssay (NCI).
Compounds without any hit were thinned out: in the full panel of roughly 79,000, 15% have a hit. Values without a mark were called inactive. Active and inactive are the calls of the source. Cut-off read from the data, not from the text of the source: active = growth inhibition above about 70%; inactive = the rest.

Assays:
[1] = NCI Yeast Anticancer Drug Screen. Data for the rad52 strain (AID 147);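 note: 0% = growth of vehicle-treated control cultures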; details: S. cerevisiae rad52 mutant growth inhibition, active compounds read high
In short: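 Screen used a yeast mutant impaired in DNA repair. After compound exposure, growth was measured. Values reflect inhibition compared with vehicle-treated cells.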

[2] = NCI Yeast Anticancer Drug Screen. Data for the wt1 strain (AID 149);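 note: 0% = growth of vehicle-treated wt1 cultures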; details: S. cerevisiae wt1 strain (SPY 50644) growth inhibition, active compounds read high
In short: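 Yeast wt1 strain exposed to compounds; growth inhibition measured relative to vehicle-treated controls.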

[3] = NCI Yeast Anticancer Drug Screen. Data for the mgt1 strain (AID 153); details: S. cerevisiae mgt1 mutant growth inhibition, active compounds read high
In short: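 Genetically defined yeast (mgt1) treated with compound; inhibition of growth expressed against vehicle-treated controls.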

[4] = NCI Yeast Anticancer Drug Screen. Data for the rad50 strain (AID 155);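 note: 0% = growth of vehicle-only cultures of the same strain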; details: S. cerevisiae rad50 strain growth inhibition, active compounds read high
In short: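 Yeast carrying a defined DNA repair defect were exposed to test compounds, and growth was compared with vehicle-treated controls to give percent inhibition.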

[5] = NCI Yeast Anticancer Drug Screen. Data for the mec2-1 strain (AID 157); details: S. cerevisiae mec2-1 strain, active compounds read high
In short: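 Readout is yeast growth inhibition, normalised to vehicle-treated controls, in the mec2-1 strain exposed to compound.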

[6] = NCI Yeast Anticancer Drug Screen. Data for the rad14 strain (AID 159);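 note: 0% = growth of vehicle-treated control cultures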; details: S. cerevisiae rad14 strain growth inhibition, active compounds read high
In short: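 Yeast cells carrying a defined DNA-repair defect were exposed to compounds, and growth inhibition was calculated relative to vehicle-treated control cultures.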

[7] = NCI Yeast Anticancer Drug Screen. Data for the sgs1 mgt1 strain (AID 161);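 note: 0% = growth of cultures given vehicle only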; details: S. cerevisiae sgs1 mgt1 strain, active compounds read high
In short: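 This yeast growth screen uses a strain with defined DNA-repair lesions; compound-treated growth is compared with vehicle-treated growth.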

[8] = NCI Yeast Anticancer Drug Screen. Data for the CLN2oe strain (AID 163);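 note: 0% = growth of vehicle-only control cultures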; details: S. cerevisiae CLN2oe strain, active compounds read high
In short: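 Values reflect how much compound exposure reduced yeast growth, referenced to vehicle-exposed cells. Assay organism is a strain with a defined genetic change affecting cell-cycle control.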

[9] = NCI Yeast Anticancer Drug Screen. Data for the cln2 rad14 strain (AID 165);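 note: 0% = growth equal to vehicle treated cultures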; details: S. cerevisiae cln2 rad14 strain, active compounds read high
In short: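 Relative to vehicle controls, growth inhibition of compound-treated cln2 rad14 yeast was recorded.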

[10] = NCI Yeast Anticancer Drug Screen. Data for the bub3 strain (AID 167); details: S. cerevisiae bub3 mutant strain, active compounds read high
In short: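 Compounds were applied to a genetically altered yeast strain carrying a cell-cycle control defect. Growth inhibition was scored against vehicle-treated controls.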

[11] = NCI Yeast Anticancer Drug Screen. Data for the wt2 strain (AID 169);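 note: 0% = growth of vehicle-treated yeast cultures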; details: S. cerevisiae wt2 strain growth inhibition, active compounds read high
In short: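 Values express reduction in yeast growth under compound treatment, referenced to vehicle-treated cells.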

[12] = NCI Yeast Anticancer Drug Screen. Data for the mlh1 strain (AID 171);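 note: 0% = growth of vehicle-treated control cultures of the same strain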; details: S. cerevisiae mlh1 strain growth inhibition, active compounds read high
In short: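 Steps: expose the defined-mutant yeast strain to compound; expose a parallel culture to vehicle; measure growth; express compound effect as inhibition relative to the vehicle culture.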

[13] = NCI Yeast Anticancer Drug Screen. Data for the sgs1 strain (AID 173);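 note: 0% = growth of vehicle-only control cultures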; details: S. cerevisiae sgs1 mutant, active compounds read high
In short: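 Treat defined-mutant yeast with compound; measure growth; calculate inhibition relative to vehicle-treated cells.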

[14] = NCI Yeast Anticancer Drug Screen. Data for the mlh1 rad18 strain (AID 175); details: S. cerevisiae mlh1 rad18 strain growth inhibition, active compounds read high
In short: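 Test agents were incubated with a yeast strain of defined genotype (DNA damage repair defect). Inhibition of growth was derived by comparison with vehicle-exposed cultures.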

[15] = NCI Yeast Anticancer Drug Screen. Data for the rad18 strain (AID 177); details: S. cerevisiae rad18 mutant growth inhibition, active compounds read high
In short: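 A genetically defined yeast mutant impaired in DNA damage repair was treated with test compounds, then its growth was measured against cultures receiving vehicle alone.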

[16] = at 5.0 µM (retest, dose inferred, filed as 0.5)
[17] = at 50.0 µM (retest, dose inferred, filed as 5.0)

With `Cc1cc(C(C)(C)CC(C)(C)C)cc(O)c1O` the growth inhibition ([1]; at 1.2 µM) was 12%, the growth inhibition ([1]; at 3.7 µM) was 34% and the growth inhibition ([1]; at 11.0 µM) was 77% (active). For the same compound, the growth inhibition ([1]; at 33.0 µM) was 96% (active), the growth inhibition ([1]; at 100.0 µM) was 98% (active) and the growth inhibition ([2]; at 1.2 µM) was -19%. The growth inhibition ([2]; at 3.7 µM) was 9%, the growth inhibition ([2]; at 11.0 µM) was 70% (active) and the growth inhibition ([2]; at 33.0 µM) was 94% (active). For the same compound, the growth inhibition ([2]; at 100.0 µM) was 98% (active), the growth inhibition ([3]; at 1.2 µM) was 23% and the growth inhibition ([3]; at 3.7 µM) was 40%. The growth inhibition ([3]; at 11.0 µM) was 87% (active), the growth inhibition ([3]; at 33.0 µM) was 97% (active) and the growth inhibition ([3]; at 100.0 µM) was 98% (active). For the same compound, the growth inhibition ([4]; at 1.2 µM) was -7%, the growth inhibition ([4]; at 3.7 µM) was 12% and the growth inhibition [4, 16] was 95% (active). The growth inhibition ([4]; at 11.0 µM) was 69%, the growth inhibition ([4]; at 33.0 µM) was 93% (active) and the growth inhibition [4, 17] was 99% (active). The growth inhibition ([4]; at 50.0 µM) was 92% (active), the growth inhibition ([4]; at 100.0 µM) was 97% (active) and the growth inhibition ([5]; at 1.2 µM) was 29%. The growth inhibition ([5]; at 3.7 µM) was 37%, the growth inhibition [5, 16] was 97% (active) and the growth inhibition ([5]; at 11.0 µM) was 72% (active). For the same compound, the growth inhibition ([5]; at 33.0 µM) was 95% (active), the growth inhibition [5, 17] was 100% (active) and the growth inhibition ([5]; at 50.0 µM) was 91.9% (active). For the same compound, the growth inhibition ([5]; at 100.0 µM) was 99% (active), the growth inhibition ([6]; at 1.2 µM) was -7% and the growth inhibition ([6]; at 3.7 µM) was 9%. The growth inhibition ([6]; at 11.0 µM) was 80% (active), the growth inhibition ([6]; at 33.0 µM) was 93% (active) and the growth inhibition ([6]; at 100.0 µM) was 97% (active). For the same compound, the growth inhibition [7, 16] was 4%, the growth inhibition [7, 17] was 97% (active) and the growth inhibition ([8]; at 1.2 µM) was 2%. For the same compound, the growth inhibition ([8]; at 3.7 µM) was 35%, the growth inhibition ([8]; at 11.0 µM) was 81% (active) and the growth inhibition ([8]; at 33.0 µM) was 97% (active). For the same compound, the growth inhibition ([8]; at 100.0 µM) was 98% (active), the growth inhibition [9, 16] was 37% and the growth inhibition [9, 17] was 95% (active). It also gave a growth inhibition ([10]; at 1.2 µM) of 1%, a growth inhibition ([10]; at 3.7 µM) of 19% and a growth inhibition [10, 16] of 21%. The growth inhibition ([10]; at 11.0 µM) was 74% (active), the growth inhibition ([10]; at 33.0 µM) was 97% (active) and the growth inhibition [10, 17] was 99% (active). For the same compound, the growth inhibition ([10]; at 100.0 µM) was 98% (active), the growth inhibition ([11]; at 1.2 µM) was 2% and the growth inhibition ([11]; at 3.7 µM) was 27%. For the same compound, the growth inhibition ([11]; at 11.0 µM) was 71% (active), the growth inhibition ([11]; at 33.0 µM) was 89% (active) and the growth inhibition ([11]; at 100.0 µM) was 54%. The growth inhibition ([12]; at 1.2 µM) was 6%, the growth inhibition ([12]; at 3.7 µM) was 20% and the growth inhibition ([12]; at 11.0 µM) was 85% (active). The growth inhibition ([12]; at 33.0 µM) was 88% (active), the growth inhibition ([12]; at 100.0 µM) was 99% (active) and the growth inhibition ([13]; at 1.2 µM) was 14%. The growth inhibition ([13]; at 3.7 µM) was 35%, the growth inhibition ([13]; at 11.0 µM) was 82% (active) and the growth inhibition ([13]; at 33.0 µM) was 92% (active). The growth inhibition ([13]; at 100.0 µM) was 97% (active), the growth inhibition [14, 16] was 83% (active) and the growth inhibition [14, 17] was 100% (active). For the same compound, the growth inhibition ([14]; at 50.0 µM) was 92% (active), the growth inhibition ([15]; at 1.2 µM) was 5% and the growth inhibition ([15]; at 3.7 µM) was 23%. For the same compound, the growth inhibition ([15]; at 11.0 µM) was 88% (active), the growth inhibition ([15]; at 33.0 µM) was 96% (active) and the growth inhibition ([15]; at 100.0 µM) was 98% (active).
